In PubChem BioAssay (Tox21):
“And” between values parts separate entries of the source, which are not always exact repeats. Equal entries are not always repeated. Records with an inconclusive call do not appear. The source made the active and inactive calls. Calls follow the shape of the dose curve; as a rule, active = well fitted inhibition curve with a large enough effect in the repeat runs; inconclusive = weak or mixed curves; inactive = no such curve, though single readings can be large or run the other way.

molecular target: Cytochrome P450 2C19 (Homo sapiens) (UniProt P33261); assay: Cytochrome P450 Family 2 Subfamily C Member 19 (CYP2C19) small molecule antagonists: luciferase reporter qHTS assay (AID 1671197); details: P450-Glo CYP2C19 enzyme, luciferin luminescence, 1 h; series mostly up to 115 µM; activity change, negative = inhibition: at the top concentration; also: nearly all actives have a fitted effect of over 65% in size
Sequence (P33261 whole entry, looked up): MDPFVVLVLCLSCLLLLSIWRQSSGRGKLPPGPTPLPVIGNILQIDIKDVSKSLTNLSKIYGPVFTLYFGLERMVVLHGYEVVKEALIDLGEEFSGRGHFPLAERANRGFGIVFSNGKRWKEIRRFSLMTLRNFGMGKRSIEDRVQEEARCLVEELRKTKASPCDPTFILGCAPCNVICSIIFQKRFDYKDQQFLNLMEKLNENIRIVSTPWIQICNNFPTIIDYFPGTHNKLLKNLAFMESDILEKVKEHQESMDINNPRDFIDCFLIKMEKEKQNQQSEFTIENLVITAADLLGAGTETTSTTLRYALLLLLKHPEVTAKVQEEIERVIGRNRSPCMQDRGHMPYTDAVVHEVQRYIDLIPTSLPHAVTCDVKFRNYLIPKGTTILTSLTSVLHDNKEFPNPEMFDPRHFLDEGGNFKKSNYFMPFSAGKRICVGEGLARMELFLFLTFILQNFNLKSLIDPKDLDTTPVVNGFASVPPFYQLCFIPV
In short: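 Quantitative high-throughput screen of the Tox21 library using CYP2C19 with proluciferin substrate. Reaction: NADPH regeneration, 37C, 1 h, after 10 min compound preincubation at room temperature. Readout: luminescence.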
% is scaled to controls: 0 for no effect and ±100 for the full control effect; potency is read from the fitted curve at half-maximal effect.

Structure (SMILES)	activity change, negative = inhibition	Potency
COC(=O)Cc1ccccc1	21.5% (inactive)	–
O=C(N[C@H]1CN2CCC1CC2)c1ccc2c(c1)OCCO2	9.83% (inactive)	–
ClCc1ccccc1Cl	-12% (inactive)	–
CC(C)(C#N)C(C)(C)C#N	-28.2% (inactive)	–
COc1ccc(C(=O)c2c(C)n(CCN3CCOCC3)c3ccccc23)cc1	–	34.7 µM (active)
Nc1c(Br)cc(Br)c2c1C(=O)c1ccccc1C2=O	-3.63% [at 23.6 µM] (inactive)	–
C=CCOC(=O)C(C)(C)OC(=O)c1cc(-n2c(=O)cc(C(F)(F)F)n(C)c2=O)ccc1Cl	–	49.3 µM (active)
CC(CC(C(N)=O)(c1ccccc1)c1ccccc1)N(C)C (centres undefined)	-1.72% [at 52.9 µM] (inactive)	–
CC(C)(C)NCC(O)c1cc(Cl)c(N)c(C(F)(F)F)c1 (centres undefined)	15.3% [at 52.9 µM] (inactive)	–

molecular target: Cytochrome P450 2C9 (Homo sapiens) (UniProt P11712); assay: Cytochrome P450 Family 2 Subfamily C Member 9 (CYP2C9) small molecule antagonists: luciferase reporter qHTS assay (AID 1671198); details: P450-Glo CYP2C9 enzyme assay, luciferin luminescence; series mostly up to 115 µM; activity change, negative = inhibition: at the top concentration; also: nearly all actives have a fitted effect of over 50% in size
Sequence (P11712 whole entry, looked up): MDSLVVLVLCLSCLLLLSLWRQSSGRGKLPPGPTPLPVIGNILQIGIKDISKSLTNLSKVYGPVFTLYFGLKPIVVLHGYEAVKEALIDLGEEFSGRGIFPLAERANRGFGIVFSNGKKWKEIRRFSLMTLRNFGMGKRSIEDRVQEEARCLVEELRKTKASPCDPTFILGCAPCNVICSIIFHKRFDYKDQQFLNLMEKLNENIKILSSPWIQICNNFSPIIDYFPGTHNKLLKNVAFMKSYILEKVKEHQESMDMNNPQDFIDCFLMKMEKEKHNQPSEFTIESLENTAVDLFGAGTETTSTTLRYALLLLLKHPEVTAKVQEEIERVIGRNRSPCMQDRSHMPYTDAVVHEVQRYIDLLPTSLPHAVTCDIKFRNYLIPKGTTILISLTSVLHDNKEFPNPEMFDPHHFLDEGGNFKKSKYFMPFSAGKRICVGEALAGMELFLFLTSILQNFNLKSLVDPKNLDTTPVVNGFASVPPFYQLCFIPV
In short: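 P450-Glo proluciferin substrate with CYP2C9 enzyme; 10 min RT preincubation, then NADPH regeneration 1 h at 37C; luciferin detection reagent 20 min RT, luminescence in relative luminescence units.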

Structure (SMILES)	Potency	activity change, negative = inhibition
CCOC(=O)c1cn2nc(OP(=S)(OCC)OCC)cc2nc1C	5.03 µM (active)	–
O=C(O)C(F)(F)C(F)(F)C(F)(F)C(F)(F)C(F)(F)F	15.9 µM (active)	–
O=C(O)c1ccc(=O)[nH]c1	–	0.0762% [at 53 µM] (inactive)
O=C(O)C(Cl)(Cl)Br	–	3.57% (inactive)
Cc1nc2ccccc2c(=O)n1-c1ccccc1Cl	39.1 µM (active)	–
CC(Oc1cc(Cl)c(Cl)cc1Cl)C(=O)O (centres undefined)	31.8 µM (active)	–
N#CC(C#N)=C(C#N)C#N	33.1 µM (active)	–
COc1cc(CC(C)N)c(OC)cc1Br (centres undefined)	–	-19.7% (inactive)
O=C(CCl)CCl	inactive	–
CCCCC(CC)COC(=O)c1c(Br)c(Br)c(Br)c(Br)c1C(=O)OCC(CC)CCCC (centres undefined)	–	-12.5% [at 53 µM] (inactive)
O=P(OCC(Br)CBr)(OCC(Br)CBr)OCC(Br)CBr (centres undefined)	16.1 µM (active) and 16.9 µM (active)	–
N#CC(C#N)=Cc1ccc(O)c(O)c1	17.4 µM (active)	–
COc1ccc2c(c1OC)C(=O)O[C@H]2[C@@H]1c2cc3c(cc2CCN1C)OCO3	5.49 µM (active)	–
CC(C)(C)N(NC(=O)c1ccc(Cl)cc1)C(=O)c1ccccc1	11.2 µM (active)	–
C[Si](Cn1cncn1)(c1ccc(F)cc1)c1ccc(F)cc1	1.84 µM (active) and 2 µM (active)	–
COc1cc(C[C@@H](C)N)c(OC)cc1Br	–	1.01% (inactive)
C[C@H]1[C@@H]2Cc3ccc(O)cc3[C@@]1(C)CCN2C	–	-2.66% [at 300 µM] (inactive)
CNC(=O)Oc1cccc(N=CN(C)C)c1	79.6 µM (active)	–
O=[N+]([O-])c1cc(Cl)c(Cl)cc1Cl	–	-14.1% (inactive)
CCOC(C(=O)OCCN(C)C)(c1ccccc1)c1ccccc1	11 µM (active)	–
CCCCCCCCCCCC[N+](C)(C)CCOc1ccccc1	63.3 µM (active)	–
O=C(N[C@H]1CN2CCC1CC2)c1ccc2c(c1)OCCO2	–	-25.6% (inactive)
CCCCC#N	–	-8.72% (inactive)
ClCc1ccccc1Cl	–	-4.4% (inactive)
CC(C)(C#N)C(C)(C)C#N	–	1.47% (inactive)
COc1ccc(C(=O)c2c(C)n(CCN3CCOCC3)c3ccccc23)cc1	12.3 µM (active)	–
Nc1c(Br)cc(Br)c2c1C(=O)c1ccccc1C2=O	–	-2.78% [at 23.6 µM] (inactive)
C=CCOC(=O)C(C)(C)OC(=O)c1cc(-n2c(=O)cc(C(F)(F)F)n(C)c2=O)ccc1Cl	15.6 µM (active)	–
CC(CC(C(N)=O)(c1ccccc1)c1ccccc1)N(C)C (centres undefined)	–	-13.5% [at 53 µM] (inactive)
CC(C)(C)NCC(O)c1cc(Cl)c(N)c(C(F)(F)F)c1 (centres undefined)	–	-1.83% [at 53 µM] (inactive)
